Assay outcomes as filed in PubChem BioAssay.
Most compounds without a hit are left out; they make up all but 1.9% or so of the library.
GRK2 aptamer HTS: inhibitors of human GRK2 displacing RNA aptamer | P25098 | bead flow cytometry, FAM-aptamer displacement from GRK2 | inhibition of aptamer binding, % at 10 µM | actives 0.59% (n = 330,000) | AID 488847;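 active = inhibition of aptamer binding above 40%, roughly 3 SD of noise, on plates passing a quality check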;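 note: median bead fluorescence of bound FAM aptamer so fluorescent compounds give negative values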
Target sequence (P25098 whole entry, looked up): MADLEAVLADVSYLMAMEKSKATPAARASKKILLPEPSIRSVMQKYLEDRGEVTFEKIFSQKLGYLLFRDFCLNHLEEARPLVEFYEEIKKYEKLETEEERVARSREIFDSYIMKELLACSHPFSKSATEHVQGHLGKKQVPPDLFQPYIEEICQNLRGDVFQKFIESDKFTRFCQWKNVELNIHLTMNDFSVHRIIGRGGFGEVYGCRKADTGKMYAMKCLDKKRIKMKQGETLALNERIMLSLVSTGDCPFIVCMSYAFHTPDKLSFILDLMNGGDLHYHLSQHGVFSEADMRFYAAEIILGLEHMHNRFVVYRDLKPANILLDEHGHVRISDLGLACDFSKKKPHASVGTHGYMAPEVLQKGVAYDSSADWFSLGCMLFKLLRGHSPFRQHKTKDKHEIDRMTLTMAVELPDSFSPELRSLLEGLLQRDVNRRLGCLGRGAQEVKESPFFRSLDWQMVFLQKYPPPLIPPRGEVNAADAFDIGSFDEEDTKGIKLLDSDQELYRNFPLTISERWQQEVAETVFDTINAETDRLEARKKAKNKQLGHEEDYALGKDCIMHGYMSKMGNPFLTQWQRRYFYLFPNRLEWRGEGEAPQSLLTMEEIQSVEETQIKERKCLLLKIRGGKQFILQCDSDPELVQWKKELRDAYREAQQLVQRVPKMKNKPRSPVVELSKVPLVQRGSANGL
PABP FP inh: blocks human PABP binding to poly(A) RNA; actives 1% (n = 290,000); inhibition, % at 35 µM; fluorescence polarization;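 note: calls also rest on retests at 20 µM and on dose response follow-up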
PERK inh: blocks human PERK kinase | Q9NZJ5 | CHO PERK-DD fusion, SEAP luminescence translation reporter | inhibition, % at 5.6 µM | actives 0.17% (n = 220,000) | AID 1416;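 active = inhibition above the mean inhibition of all tested compounds plus 3 SD, set separately per screening campaign, cut at about 2.9% in these data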;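 note: PERK kinase domain activated by AP20187 dimerizer at 100 nM; 0% = DMSO with dimerizer and 100% = rapamycin at 8.4 µM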
PABP1 MLLE inh: inhibitors of microRNA-mediated deadenylation, human PABP1 MLLE binding | P11940 | GST-MLLE / FITC-PAM2 fluorescence polarization | inhibition, % at 20 µM | actives 0.36% (n = 360,000); in the data active = inhibition above about 35%, passing the limit was not always enough;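 note: plate controls were DMSO wells with GST-MLLE for no effect and wells lacking GST-MLLE protein for full effect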
eIF4H inh: inhibitors of RNA binding by human eIF4H; Q15056; eIF4H fluorescence polarization binding assay; inhibition, % at 35 µM; actives 0.94% (n = 290,000);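 note: calls also rest on retests at 20 µM and on dose response follow-up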
Numbers without * were called inactive; ? = inconclusive; nt = no result shown; + = active, no number. Unless noted, the rule behind the calls is not given here.

SMILES	GRK2 aptamer HTS	PABP FP inh	PERK inh	PABP1 MLLE inh	eIF4H inh
Cc1ccc2nc3c(cc(C(=O)NCc4ccco4)c(=N)n3C3CCCC3)c(=O)n2c1	2.0	?	nt	15.1	?
O=C(NCC(=O)N(c1cccnc1)C(C(=O)NC1CCCC1)c1ccc(F)cc1)c1ccco1 (stereo not drawn)	4.0	-6.7	-0.2	nt	3.9
O=C(COC(=O)C1CC2C=CC1C2)NCc1ccco1 (stereo not drawn)	21.0	40.9*	0.8	-1.1	93.4*
Nc1nc(Sc2c([N+](=O)[O-])cc(C(F)(F)F)cc2[N+](=O)[O-])n[nH]1	0.0	-5.9	1.4	39.5*	7.2
CS(=O)(=O)Nc1ccccc1C(=O)Nc1cc(Cl)cc(Cl)c1	99.0*	-1.5	1.8	6.6	-6.8
O=C(O)Cc1c[nH]c2cccc(O)c12	5.0	94.1*	0.2	-6.5	88.3*
CCN(c1ccc(OC)cc1)S(=O)(=O)N1CCCC(C(=O)NCc2ccc(OC(C)C)cc2)C1 (stereo not drawn)	nt	nt	nt	-2.4	nt
O=C1C(Cl)=C(N2CCN(Cc3ccccc3)CC2)C(=O)N1c1ccccc1	1.0	65.7*	-0.6	20.7	?
O=C(Cc1nnc(NC(=O)c2ccccc2)s1)N/N=C/c1ccc(O)cc1	0.0	-0.3	nt	-15.4	25.3
O=C(Nc1nncs1)c1cc2c(s1)CCC2	0.0	2.1	-0.2	-2.2	7.5
COC(=O)c1nn(-c2ccc(OC)cc2)c(=O)cc1NN	0.0	67.1	0.9	-10.9	+
CN(C)/N=C/C=C1\CC/C(=C\c2ccc(Br)cc2)C1=O	0.0	82.9*	0.1	-54.6	66.6*
N=C1/C(=C\c2ccc(-c3cccc(C(=O)O)c3)o2)C(=O)N=C2SC=C(c3ccccc3)N12	2.0	59.5*	0.1	-79.3	57.6*
COc1ccccc1C(=O)NC(CCSC)C(=O)OCC(=O)c1ccc[nH]1 (stereo not drawn)	0.0	0.4*	0.0	5.3	59.7*
COc1ccc(S(=O)(=O)N2CCCCC2)cc1NC(=O)c1ccc(Cl)nc1	1.0	nt	nt	-8.7	nt
COc1cc(C(=O)NCCOc2cc(C)cc(C)c2)cc(OC)c1OC	4.0	-1.7	nt	-4.3	-4.2
Cc1ccc(NC2OC(C(O)CO)C(O)C2O)cc1[N+](=O)[O-] (stereo not drawn)	2.0	47.6	0.6	-1.4	93.3*
CN(Cc1cccc(Cl)c1Cl)c1ccc(S(=O)(=O)N2CCCCC2)cc1[N+](=O)[O-]	14.0	2.7	-0.3	-15.7	-3.6
O=C(O)c1ccc2c(c1)C(=O)N(Cc1ccco1)C2=O	4.0	14.1	nt	-2.2	3.5
Cc1ccc(CN2CCN(/N=C/c3ccc(C(=O)O)cc3)CC2)cc1	6.0	2.5	2.2	1.3	85.0*
O=c1c2cc(Cl)ccc2[nH]c(=S)n1Cc1cccs1	0.0	-0.5	-0.1	-42.9	1.7
COc1cc(/C(C)=N/NC(=O)c2cccc(S(=O)(=O)N3CCCC3)c2)cc(OC)c1OC	50.0*	-2.5	nt	-0.6	0.8
Cc1nc(/C(N)=N/OC(=O)Cc2ccccc2)no1	0.0	24.6	1.3	-1.8	-4.8
Cc1ccc(C)c(S(=O)(=O)N2CCCC2CNC(=O)C(=O)NC2CC2)c1 (stereo not drawn)	1.0	nt	nt	-0.6	nt
CC(C)c1nc2sc3c(SCC(=O)NCc4ccco4)ncnc3c2c2c1CCC2	5.0	51.9	0.6	3.7	14.0*
SMILES	GRK2 aptamer HTS	PABP FP inh	PERK inh	PABP1 MLLE inh	eIF4H inh
O=C(O)c1ccc(COc2ccccc2/C=C2/NC(=O)N(c3cccc(Cl)c3)C2=O)cc1	0.0	+	0.5	-4.9	54.3*
Cc1ccc([N+](=O)[O-])cc1S(=O)(=O)Nc1ccc(O)c(Sc2ncn[nH]2)c1	4.0	4.4	nt	41.1*	1.6
C=CCn1c(SCC(=O)NC2CCCCC2)nnc1-c1cccnc1	0.0	2.6	nt	-1.7	-1.9
O=C(Cc1c(F)cccc1Cl)NCc1cccnc1	16.0	2.2	nt	3.9	6.8
Cc1[nH]c2ccccc2c1C(c1ccccn1)c1c(C)[nH]c2ccccc12	0.0	60.8*	0.0	6.9	55.2*
CCN(CC)S(=O)(=O)c1ccc(C)c(NC(=S)Nc2cccc(S(=O)(=O)N3CCCCCC3)c2)c1	1.0	-1.6	0.7	36.5*	-5.3
COc1ccc(Cl)cc1C(=O)NNC(=O)c1cccs1	0.0	nt	nt	-4.0	nt
Cc1cccc(C(=O)Oc2ccc(/C=N/NC(=O)c3cc(O)cc(O)c3)cc2)c1	30.0	94.9*	nt	1.4	99.3*
O=C1c2c(O)ccc(O)c2C(=O)c2c(NCCNCCO)ccc(NCCNCCO)c21	99.0*	nt	nt	21.9	nt
CCOC(=O)CSC1=N/C(=C\c2cc(OC)c(OC)c(OC)c2)C(=O)N1C	0.0	-0.1	1.0	42.0*	-2.2
COc1cccc(CNC(=O)CCCc2cn(C)c3ccccc23)c1	1.0	5.6	nt	11.7	5.1
COc1cc(/C=N\Nc2ccc([N+](=O)[O-])cc2)ccc1OCC(=O)Nc1ccc(C)c(C)c1	nt	54.8*	1.2	6.8	?
CCOC1=CC2=C(C(=O)C(Cl)=CC2=O)[C@@H]2CN(S(=O)(=O)c3ccc(C)cc3)[C@@H](c3ccccc3)[C@H]12	nt	nt	nt	46.4*	nt
Cc1ccc(S(=O)(=O)NCC(C)n2cncn2)cc1 (stereo not drawn)	0.0	-3.3	nt	-8.3	-4.1
O=C(CNC(=O)C1CCCCC1)NC1=NCCS1	1.0	-2.4	0.6	39.7*	-6.8
Fc1ccc2c(c1)C(c1ccc(N3CCOCC3)cc1)=NNC(c1cccs1)=N2	6.0	6.2	-0.9	-56.5	-7.3
COc1ccc(CCN2CC(C(=O)N3CCN(C(C)=O)CC3)CCC2=O)cc1 (stereo not drawn)	5.0	-13.7	nt	10.2	-7.6
CC(=O)Oc1ccc2c(c1)cc(C)n2C	1.0	-2.7	1.8	14.5	-6.9
NCCCC[C@@H]1NC(=O)[C@H](CCC(=O)O)NC(=O)c2cc([N+](=O)[O-])cc(I)c2SC[C@@H](C(=O)NCC(N)=O)NC1=O	1.0	10.4	0.0	4.2	14.1
CC(=O)c1ccc(NC(=O)c2ccc3nc(-c4ccco4)c(-c4ccco4)nc3c2)cc1	12.0	83.9*	-0.3	8.1	103.4*
[O-][n+]1c(/C=C/c2ccccc2)ccc2ccccc21	0.0	2.3	nt	3.2	19.0
O=C(OCc1ccccc1)c1cn(-c2ccccc2)nc1-c1ccncc1	0.0	-13.6	-1.3	-10.9	-0.3
Nc1nc(SCc2ccccc2)sc1C(=O)N1CCCCC1	nt	nt	nt	19.0	nt
O=C(Nc1ccc2nc(-c3ccco3)c(-c3ccco3)nc2c1)N1CCN(c2ccccn2)CC1	8.0	+	-0.2	48.7*	106.0*
Nc1c(C(=O)Nc2ccccc2)sc2nc(-c3ccco3)ccc12	2.0	75.7*	1.0	-16.2	75.3*
SMILES	GRK2 aptamer HTS	PABP FP inh	PERK inh	PABP1 MLLE inh	eIF4H inh
COc1cccc(C(=O)Nc2cccc(-c3ccc4nncn4n3)c2)c1OC	17.0	-6.6	-0.6	8.9	0.8
COc1ccc(CCN2CC(C(=O)NCCc3ccccn3)CCC2=O)cc1 (stereo not drawn)	0.0	-2.0	nt	4.1	-0.5
NC(=O)CSc1nnc(CSc2ncccn2)n1-c1ccccc1	0.0	0.7	3.0*	2.1	0.6
O=C(O)c1cc(-c2ccco2)nn1-c1cccc(Cl)c1	6.0	9.1*	0.3	-21.7	83.1
Cc1ccc(NC(=O)CSc2nnc3c(n2)[nH]c2ccccc23)cc1	2.0	2.8	nt	-9.1	-1.4
O=C(Nc1ccc(C2=CN(Cc3ccccc3)CCC2=O)cc1)OCc1ccccc1	2.0	nt	nt	-7.6	nt
COc1ccc(NC(=O)c2ccc(COCC(F)(F)C(F)F)cc2)cc1	2.0	52.6*	0.2	-0.5	+
